The text below walks through data of PubChem BioAssay (EPA / NIEHS).

The structures appear in SMILES notation. Some compounds were tested as several samples or in several runs, with calls that do not always agree. Active and inactive are the calls of the source. How the source made its calls: active means hit-call score of the fitted dose curve at least 0.9, where 1 is the maximum; inactive means score below 0.9.

Read-out in the test: Interleukin-8 (IL8), CXCL8 (gene 3576)
The test can be described thus: BSK_hDFCGF_IL8: BioMAP Diversity Plus: hDFCGF Assay for Interleukin-8 (IL8) Biomarker Activity (AID 2283058). Conditions: primary human foreskin fibroblasts; actives raise or lower the signal. How it is done: BSK_hDFCGF is a cell-based, multiplexed-readout assay that uses foreskin fibroblast, a human skin primary cell, with measurements taken at 24 hours after chemical dosing in a 96-well plate.BSK_hDFCGF_IL8 is an assay component measured in the BSK_hDFCGF assay. It measures IL-8 antibody related to regulation of gene expression using ELISA technology.Data from the assay component BSK_hDFCGF_IL8 was analyzed into 1 assay endpoint. This assay endpoint, BSK_hDFCGF_IL8, was analyzed with bidirectional fitting relative to DMSO as the negative control and baseline of activity. Using a type of binding reporter, gain or loss-of-signal activity can be used to understand changes in the signaling as they relate to the gene CXCL8. Furthermore, this assay endpoint can be referred to as a primary readout, because this assay has produced multiple assay endpoints where this one serves a signaling function. To generalize the intended target to other relatable targets, this assay endpoint is annotated to the cytokine intended target family, where the subfamily is interleukins.
The levels of cell surface (or secreted, indicated by the prefix "s") biomarker endpoints were measured by ELISA. Overt cytotoxicity to cells in confluent adherent cultures (all systems other than the BT system) was assessed by measuring total protein levels using sulforhodamine B (SRB) staining in parallel cultures at the time of biomarker measurements, indicated as SRB endpoints. For proliferation assays for adherent cell types, individual cell types are cultured at sub-confluence and relative cell numbers quantified by SRB staining at time points optimized for each system (48 h: 3C and CASM3C systems; 72 h: BT and HDF3CGF systems; 96 h: SAg system). SRB was performed by staining cells with 0.1% SRB after fixation with 10% TCA and reading wells at 560 nm.Viability and proliferation of PBMC (T cells) was quantified by Alamar Blue reduction for the SAg and BT systems. For PBMC viability (referred to as PBMC Cytotoxicity within the assay endpoint names), cells were plated (75,000/well in a 96-well plate) and then chemical samples added for 1 h before addition of activators, SEB and TSST-1 (20 ng/mL final concentration each). Cells were incubated for 90 h. Then, Alamar Blue (20 uL/well) (Invitrogen, Cat DAL1100) was added for 6 h, and the plates were read with a fluorescence microplate reader at 546/580 nm (excitation/emission). For PBMC proliferation, cells were plated and activated as above but incubated for only 16 h prior to addition of Alamar Blue. Plates were read after 6 h.
For the compound `COC(=O)C(C)Oc1ccc(Oc2ccc(Cl)cc2Cl)cc1` (stereo not given), the outcome was inactive.
Regarding `CCNc1nc(Cl)nc(NCC)n1`, the result was inactive.
Same read-out and setting: for `COc1ccc(C(c2ccc(OC)cc2)C(Cl)(Cl)Cl)cc1` the value was “inactive”.
Take `CCCN(CCC)c1c([N+](=O)[O-])cc(S(N)(=O)=O)cc1[N+](=O)[O-]`: the result was inactive and the AC50 was 34.5 µM (active).
As for `CCOc1cc(Oc2ccc(C(F)(F)F)cc2Cl)ccc1[N+](=O)[O-]`, the result was inactive.
The same measure, in the same setting: the value for `CCCC1COC(Cn2cncn2)(c2ccc(Cl)cc2Cl)O1` (stereo not given) was “inactive”.
`Oc1ccccc1-c1ccccc1`: the outcome was inactive.
`CCOC(=O)CC(SP(=S)(OC)OC)C(=O)OCC` (stereo not given): the outcome was inactive.
With `CC(C)Oc1cc(-n2nc(C(C)(C)C)oc2=O)c(Cl)cc1Cl`, the result was inactive.
Still for that read-out and setting: for `CC(C)C1(C)N=C(c2nc3ccccc3cc2C(=O)O)NC1=O` (stereo not given) the value was “inactive”.
With `CCc1nn(C)c(C(=O)NCc2ccc(C(C)(C)C)cc2)c1Cl`, the AC50 is 35.4 µM (active).
Regarding `CCCCOC(=O)c1ccccc1C(=O)OCCCC`, the outcome was inactive.
Same read-out and setting: for `N#CC(CCc1ccc(Cl)cc1)(Cn1cncn1)c1ccccc1` (stereo not given) the value was “inactive”.
Still for that read-out and setting: for `O=C(O)c1nc(Cl)ccc1Cl` the value was “inactive”; for `COc1nc(NC(C)C)nc(NC(C)C)n1`, “inactive”.
Consider `C=CCC1=C(C)C(OC(=O)C2C(C=C(C)C)C2(C)C)CC1=O` (stereo not given), for which the AC50 was 40.3 µM (active) [middle of 4 runs].
In the case of `CC(Oc1ccc(Cl)cc1Cl)C(=O)O` (stereo not given), the outcome was inactive.
For `C=CC1(C)OC(=O)N(c2cc(Cl)cc(Cl)c2)C1=O` (stereo not given), the result was inactive.
Still for that read-out and setting: for `CCCCC(CC)COC(=O)c1ccccc1C(=O)OCC(CC)CCCC` (stereo not given) the value was “inactive”; for `CCCCNC(=O)n1c(NC(=O)OC)nc2ccccc21`, “inactive”.
On the same count and under the same terms, the value for `O=C(Nc1ccccc1)Nc1ccnc(Cl)c1` was “inactive”.
Same read-out and setting: the value for `COc1nc(C)nc(NC(=O)NS(=O)(=O)c2ccccc2Cl)n1` was “inactive”.
For the compound `N#Cc1nn(-c2c(Cl)cc(C(F)(F)F)cc2Cl)c(N)c1S(=O)C(F)(F)F` (stereo not given), the result was inactive.
Consider `CC1COC(Cn2cncn2)(c2ccc(Oc3ccc(Cl)cc3)cc2Cl)O1` (stereo not given), for which the half-maximal activity concentration (AC50) is 34.5 µM (active).
`Cc1ccc(-c2c(Cl)nc(C#N)n2S(=O)(=O)N(C)C)cc1`: the result was inactive.
Regarding `COP(N)(=O)SC` (stereo not given), the outcome was inactive.
Same read-out and setting: for `COc1nc(C)nc(NC(=O)NS(=O)(=O)c2ccccc2CCC(F)(F)F)n1` the value was “inactive”.
As for `COc1cnc(OC)n2nc(NS(=O)(=O)c3c(OCC(F)F)cccc3C(F)(F)F)nc12`, the outcome was inactive.
Same read-out and setting: the value for `Cc1cc(Cl)ccc1OCC(=O)O` was “inactive”; that for `CCOC(=O)C(Cl)Cc1cc(-n2nc(C)n(C(F)F)c2=O)c(F)cc1Cl` (stereo not given) was “inactive”.
On to `COC(=O)C=C(C)OP(=O)(OC)OC`, for which the outcome was inactive.
Regarding `Fc1ccc(Oc2ccnc3cc(Cl)cc(Cl)c23)cc1`, the result was inactive.
Same read-out and setting: the value for `COP(=S)(OC)Oc1nc(Cl)c(Cl)cc1Cl` was “inactive”; that for `CC1=C(C(=O)Nc2ccccc2)SCCO1` was “inactive”; that for `CC(C)(C)c1ccc(CSc2cnn(C(C)(C)C)c(=O)c2Cl)cc1` was “inactive”.
Turning to `O=C(O)COc1nc(Cl)c(Cl)cc1Cl`, the outcome was inactive.
On the same count and under the same terms, for `CNC(=O)ON=CC(C)(C)SC` the value was “inactive”.
As to `COC(=O)N(OC)c1ccccc1COc1ccn(-c2ccc(Cl)cc2)n1`, the AC50 is 5.63 µM (active).
Regarding `Cc1c(F)c(F)c(COC(=O)C2C(/C=C(\Cl)C(F)(F)F)C2(C)C)c(F)c1F` (stereo not given), the outcome was inactive.

Broadly, the AC50 is the concentration at which the activity in the assay is half-maximal.
